Measurements from the supplement of paper PMC4166925.
± gives the standard deviation of the averaged measurements. Over roughly 33,000 sequences, “E-score (dimensionless, -0.5 to 0.5)” has its median near -0.049; the highest 2% begin near 0.37. The entries come from a sample that favours the highest values as a whole.

What follows are sequences tested on T1, PmTbr T-box DNA-binding domain (GST fusion) (assay: PBM E-score of 8-mer (E-score (dimensionless, -0.5 to 0.5)); Tbr is Tbrain of the sea star Patiria miniata (Pm) or the sea urchin Strongylocentrotus purpuratus (Sp); higher = stronger binding preference). Settings: the construct has about 5 more residues each side.
T1 sequence: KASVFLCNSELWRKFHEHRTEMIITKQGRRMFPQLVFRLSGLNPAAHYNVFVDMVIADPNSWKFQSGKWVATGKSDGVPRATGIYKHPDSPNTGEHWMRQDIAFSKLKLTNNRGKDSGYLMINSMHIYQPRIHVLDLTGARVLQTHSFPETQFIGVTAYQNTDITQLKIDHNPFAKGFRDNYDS
Procedure, shortened: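 Using the Universal PBM Analysis Suite, every ungapped 8-mer received an enrichment E-score averaged over duplicate arrays. Probe intensities came from double-stranded Universal Agilent oligonucleotide arrays incubated with 200 nM GST-fused Tbr T-box DNA-binding domain in PBS (pH 7.5). That protein was expressed in BL21 E. coli at 20 °C and purified by glutathione affinity chromatography.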

Sequence | PBM E-score of 8-mer
TACCTCGA | -0.0364 ± 0.012
AAACTCTC | -0.00208 ± 0.031
GGGCGTAA | 0.118 ± 0.012
CTGGTGCC | 0.128 ± 0.018
CGGTGTGC | 0 ± 0.12
CACAGTCC | 0.0117 ± 0.032
GCCGACAC | 0.382 ± 0.03
TACACCCA | 0.129 ± 0.046
ACGCGTGA | 0.38 ± 0.012
GCTACGAC | 0.00882 ± 0.05
CGTGCGAA | 0.448 ± 0.0091
ATCACTTA | 0.194 ± 0.042
ACTGCGAC | 0.0881 ± 0.0041
AGTCGAGG | 0.0125 ± 0.11
AGTAGGTA | -0.0493 ± 0.079
CTGCTAAC | 0.318 ± 0.029
AACTTCAC | 0.0623 ± 0.061
ACGTGTGG | 0.362 ± 0.017
AAACACCT | 0.4565 ± 0.0016
AGTAGGTC | -0.148 ± 0.05
GAACTGAA | -0.228 ± 0.021
AACCTGTA | -0.252 ± 0.046
AAGTGAGA | 0.429 ± 0.0088
CATAGTAG | -0.286 ± 0.031
CTAGTAGA | -0.0181 ± 0.012

Sequence | PBM E-score of 8-mer
GGCGAGAA | 0.339 ± 0.005
AACACCAC | 0.3719 ± 0.0024
GATTTGGC | 0.249 ± 0.01
CCCCCAGA | -0.116 ± 0.043
CTGTCAAG | 0.2006 ± 0.0012
ATAGGTGC | 0.414 ± 0.0057
GTAGAGCA | -0.196 ± 0.024
ATTGTCAA | 0.248 ± 0.039
CCGTGTCA | 0.236 ± 0.0063
CTTCGCGC | 0.3742 ± 0.0014
GATGGTCA | -0.26 ± 0.0048
AACACCAT | 0.3887 ± 0.0029
AGTCGCAG | 0.0399 ± 0.06
AGATCGTA | 0.0776 ± 0.06
AATTGGAA | -0.0872 ± 0.056
ACCCCAGT | -0.138 ± 0.1
CAGATGAC | -0.0423 ± 0.069
AGGGGAGG | -0.223 ± 0.07
GCACAGGA | -0.162 ± 0.05
CGTGTCTA | 0.0962 ± 0.0027
GGCGACAA | 0.3812 ± 0.0024
GGAGACAC | 0.142 ± 0.084
CAAGTTGA | 0.116 ± 0.0034
TGTGAAAA | 0.38 ± 0.057
GCGTGTAA | 0.0292 ± 0.033

Sequence | PBM E-score of 8-mer
AGCAGAAC | -0.287 ± 0.013
ACACCCCC | 0.379 ± 0.017
CTTATCAC | 0.331 ± 0.023
CGATGTGA | 0.228 ± 0.018
GTCCAACA | 0.198 ± 0.045
ATGGTGTG | 0.383 ± 0.0049
CCTGGCAC | 0.371 ± 0.019
GCGCGATA | 0.337 ± 0.011
CGTCAACA | 0.311 ± 0.036
CCAGGTCC | -0.114 ± 0.039
CTCGCGAC | 0.326 ± 0.0051
AACCTGCC | -0.0169 ± 0.035
AGAGGTGG | 0.316 ± 0.0057
CGAAATTC | 0.0215 ± 0.011
ACTGCACG | -0.149 ± 0.031
CTAGGTCA | 0.00648 ± 0.021
GCTGTGAA | 0.3817 ± 0.0019
ACTTTTCT | 0.0687 ± 0.099
AACACCTG | 0.472 ± 0.0011
AGAAGGTG | 0.403 ± 0.0068
ACTCGCAG | 0.0856 ± 0.036
AATGTCGG | -0.0392 ± 0.026
AGGCGAGA | 0.401 ± 0.011
CATTGCCG | 0.0765 ± 0.039
ACACTGAC | 0.209 ± 0.018

Sequence | PBM E-score of 8-mer
CGTGGCTA | -0.139 ± 0.056
AAACCTGA | 0.0859 ± 0.12
AAGTGCGT | 0.149 ± 0.039
CCACGTAC | 0.0376 ± 0.016
GAAGGTAC | -0.214 ± 0.046
GCATATAC | -0.081 ± 0.0014
ACACGTGG | 0.307 ± 0.022
CACACTTA | 0.4445 ± 0.0038
GAGGAGAA | -0.158 ± 0.088
AACGAGTC | -0.154 ± 0.018
CGGCGTCA | 0.219 ± 0.03
GCATTGCA | -0.0859 ± 0.03
CCGCTGAA | -0.279 ± 0.04
CTGCGAAA | 0.368 ± 0.0074
CTTAACCC | -0.0938 ± 0.018
AGCGCGAG | 0.319 ± 0.011
TAACACCA | 0.451 ± 0.0075
CTTAAGGC | -0.0813 ± 0.065
GATTGCCC | -0.0679 ± 0.024
CACACGGC | 0.0461 ± 0.026
ATTAAGTA | -0.154 ± 0.096
AGGCGTGA | 0.4805 ± 0.00059
CAAGTGTC | 0.38 ± 0.031
GCCGTGCC | 0.0438 ± 0.036
GTTGCTCA | 0.0245 ± 0.051

Sequence | PBM E-score of 8-mer
ACTTGTCA | 0.4044 ± 0.0039
CGTATTCA | 0.165 ± 0.051
CACTCTAG | 0.223 ± 0.0029
AAGGTGTC | 0.4879 ± 0.0035
AAACTTCT | -0.236 ± 0.043
AGCTATCC | -0.334 ± 0.059
GCAATTCA | 0.0777 ± 0.042
ACGTGACT | 0.0526 ± 0.086
AAAAGCTT | -0.0359 ± 0.065
TTGCTAAA | 0.241 ± 0.078
ATTAGCAG | 0.129 ± 0.045
CGAGGGAG | -0.0838 ± 0.048
AATGACGG | -0.0819 ± 0.0024
GACACTGA | 0.157 ± 0.016
CTCTCACA | 0.3481 ± 0.0026
ATCACCCG | 0.194 ± 0.02
AACACGGC | 0.162 ± 0.017
CGTGATAA | 0.251 ± 0.034
GCACCAGA | -0.03 ± 0.061
CGTACTTA | -0.115 ± 0.042
CAGCATAC | -0.00656 ± 0.045
GATGTGAC | 0.308 ± 0.017
ATGTCGGA | -0.0551 ± 0.054
ACTCACTA | 0.144 ± 0.02
CTTCCACA | 0.151 ± 0.069

Sequence | PBM E-score of 8-mer
AGGCTTGG | -0.2 ± 0.011
ACACCACC | 0.405 ± 0.0043
CTTTTAGC | 0.22 ± 0.074
ACCACCAA | 0.0394 ± 0.048
ATCACAGG | 0.195 ± 0.099
CCGGTTGC | -0.0645 ± 0.0032
CGTATTCC | -0.23 ± 0.036
AACTAGGC | -0.0964 ± 0.044
CCCCAGAG | -0.096 ± 0.018
AAGGTGCG | 0.45 ± 0.014
ACCTCTTG | 0.138 ± 0.027
CAAAGGTA | -0.133 ± 0.035
ATGACCTC | -0.0665 ± 0.086
GGTGTCGA | 0.461 ± 0.0086
GGTGCTTA | 0.0849 ± 0.048
ATGCGACA | 0.3323 ± 0.0011
AGGAGGTG | 0.428 ± 0.0078
GGTGAAAA | 0.2007 ± 0.0014
GAACCTAC | -0.179 ± 0.00047
ATGAATCA | -0.129 ± 0.0053
GGTGCTAA | 0.4753 ± 0.00081
ACGAGGTA | -0.046 ± 0.031
CTCTTGAA | -0.374 ± 0.012
CGTCCCAG | -0.151 ± 0.0033
CACCTAGG | 0.436 ± 0.01

Sequence | PBM E-score of 8-mer
ATGGTGCG | 0.187 ± 0.036
GCAGGGTA | -0.0138 ± 0.034
CTCCTCAG | -0.0996 ± 0.015
GAAGGACA | -0.0775 ± 0.028
AACACCAA | 0.393 ± 0.011
GTATCTCA | 0.138 ± 0.024
CAGTAGAC | -0.0988 ± 0.05
ATGTGACG | 0.31 ± 0.02
CAGACCTG | -0.0919 ± 0.036
GGAGTGGA | -0.0457 ± 0.03
AACACATG | 0.317 ± 0.013
GTGCTAAC | 0.453 ± 0.0072
CTAGGCCC | -0.274 ± 0.082
CCTAGCAC | 0.3709 ± 0.0033
GGTGAGGA | 0.364 ± 0.018
AAAGGTGT | 0.478 ± 0.0057
GAGACCTA | -0.16 ± 0.033
CAAGTGCC | 0.284 ± 0.029
CAACCGAG | 0.0284 ± 0.0078
CGAGGTGA | 0.4396 ± 0.0012
AGTGTCTA | 0.213 ± 0.017
ATCGTCAA | 0.0469 ± 0.0067
